Measured values: PubChem BioAssay AID1159580 (chemical genetic matrix, 2015)
Where “and” joins values, the source holds several entries; their conditions need not be identical. Identical values can stand only once. Out of some 5,500 compounds screened, about 2,000 (36%) were called active. Inconclusive results (about 18%) are left out. This is one part of the list. Values without a mark were called inactive. Cut-off read from the data, not from the text of the source: active = normalized growth mostly below about 0.91 (no sharp cut-off); inconclusive = no clear call, values can overlap the other calls; inactive = mostly above about 0.92.

Experiment: chemical genetic growth profiling, strain panel (AID 1159580);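 note: tested at 20 µM; growth read once vehicle control cultures reached saturation at 30 °C; 1 = growth at the plate median or of vehicle wells; lower values mean less growth of the strain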
Conditions: S. cerevisiae deletion strains, growth OD

Cc1oncc1C(=O)Nc1ccc(C(F)(F)F)cc1
normalized growth (locus YAL013W, strain DEP1, active compounds read low): 1.03 and 0.94 | normalized growth (locus YAL021C, strain ccr4, active compounds read low): 1.05 | normalized growth (locus YAL026C, strain drs2, active compounds read low): 0.97 | normalized growth (locus YAL030W, strain snc1, active compounds read low): 0.979 | normalized growth (locus YAL040C, strain CLN3, active compounds read low): 0.918 | normalized growth (locus YBL061C, strain skt5, active compounds read low): 1.01 | normalized growth (locus YBR009C, strain hhf1, active compounds read low): 0.901 (active) | normalized growth (locus YBR021W, strain FUR4, active compounds read low): 1.02 | normalized growth (locus YBR023C, strain chs3, active compounds read low): 0.979 | normalized growth (locus YBR171W, strain sec66, active compounds read low): 1.02 | normalized growth (locus YBR229C, strain ROT2, active compounds read low): 1.01 | normalized growth (locus YBR231C, strain swc5, active compounds read low): 0.88 (active) | normalized growth (locus YBR279W, strain paf1, active compounds read low): 1 | normalized growth (locus YCL011C, strain gbp2, active compounds read low): 0.919 | normalized growth (locus YCL016C, strain dcc1, active compounds read low): 0.981 | normalized growth (locus YCL029C, strain bik1, active compounds read low): 0.996 | normalized growth (locus YCL061C, strain MRC1 (second series), active compounds read low): 0.983 | normalized growth (locus YCL061C, strain MRC1, active compounds read low): 0.95 | normalized growth (locus YCL069W, strain vba3, active compounds read low): 0.982 | normalized growth (locus YCR088W, strain abp1, active compounds read low): 0.978 | normalized growth (locus YDL005C, strain med2, active compounds read low): 1.02 | normalized growth (locus YDL035C, strain GPR1, active compounds read low): 1.04 | normalized growth (locus YDL040C, strain nat1, active compounds read low): 0.99 | normalized growth (locus YDL074C, strain BRE1, active compounds read low): 1.01 | normalized growth (locus YDL101C, strain DUN1, active compounds read low): 1.02 | normalized growth (locus YDL134C, strain PPH21, active compounds read low): 1.04 | normalized growth (locus YDL185W, strain tfp1, active compounds read low): 0.993 | normalized growth (locus YDL192W, strain arf1, active compounds read low): 0.989 | normalized growth (locus YDR001C, strain nth1, active compounds read low): 0.986 | normalized growth (locus YDR069C, strain doa4, active compounds read low): 0.977 | normalized growth (locus YDR101C, strain arx1, active compounds read low): 0.991 | normalized growth (locus YDR137W, strain rgp1, active compounds read low): 1.03 | normalized growth (locus YDR150W, strain NUM1, active compounds read low): 1.01 | normalized growth (locus YDR159W, strain sac3, active compounds read low): 0.754 (active) | normalized growth (locus YDR162C, strain NBP2, active compounds read low): 1.03 | normalized growth (locus YDR195W, strain ref2): 1.07 | normalized growth (locus YDR297W, strain sur2, active compounds read low): 0.91 (active) | normalized growth (locus YDR318W, strain mcm21, active compounds read low): 0.993 | normalized growth (locus YDR334W, strain swr1, active compounds read low): 0.991 | normalized growth (locus YDR335W, strain msn5, active compounds read low): 0.994 | normalized growth (locus YDR363W, strain ESC2, active compounds read low): 0.966 | normalized growth (locus YDR388W, active compounds read low): 1 | normalized growth (locus YDR392W, strain spt3, active compounds read low): 0.761 | normalized growth (locus YDR502C, strain sam2, active compounds read low): 0.996 | normalized growth (locus YEL003W, strain gim4, active compounds read low): 0.971 | normalized growth (locus YEL037C, strain rad23, active compounds read low): 1.01 | normalized growth (locus YEL061C, strain CIN8 (second series), active compounds read low): 0.998 | normalized growth (locus YEL061C, strain CIN8, active compounds read low): 1.01 | normalized growth (locus YER002W, strain NOP16, active compounds read low): 1.01 | normalized growth (locus YER015W, strain faa2, active compounds read low): 0.998 | normalized growth (locus YER016W, strain bim1, active compounds read low): 1.02 | normalized growth (locus YER110C, active compounds read low): 0.99 | normalized growth (locus YER111C, strain swi4, active compounds read low): 1.02 | normalized growth (locus YER155C, strain BEM2 (second series), active compounds read low): 0.733 (active) | normalized growth (locus YER155C, strain BEM2, active compounds read low): 1.03 | normalized growth (locus YER167W, strain BCK2, active compounds read low): 1.02 | normalized growth (locus YFR010W, strain ubp6, active compounds read low): 1.01 | normalized growth (locus YGL078C, strain dbp3, active compounds read low): 0.991 | normalized growth (locus YGL086W, strain mad1, active compounds read low): 0.989 | normalized growth (locus YGL167C, strain pmr1, active compounds read low): 1.01 | normalized growth (locus YGL173C, strain kem1, active compounds read low): 0.976 | normalized growth (locus YGL227W, strain vid30, active compounds read low): 0.97 | normalized growth (locus YGL240W, strain doc1, active compounds read low): 0.785 (active) | normalized growth (locus YGL248W, strain PDE1, active compounds read low): 1.02 | normalized growth (locus YGL253W, strain hxk2, active compounds read low): 0.997 | normalized growth (locus YGR078C, strain PAC10, active compounds read low): 1.02 | normalized growth (locus YGR135W, strain pre9, active compounds read low): 1 | normalized growth (locus YGR252W, strain gcn5, active compounds read low): 0.988 | normalized growth (locus YHR013C, strain ard1, active compounds read low): 1.13 | normalized growth (locus YHR027C, strain rpn1, active compounds read low): 0.992 | normalized growth (locus YHR030C, strain SLT2, active compounds read low): 1.02 | normalized growth (locus YHR079C, strain IRE1 (second series), active compounds read low): 0.98 | normalized growth (locus YHR094C, strain hxt1, active compounds read low): 0.99 | normalized growth (locus YHR129C, strain ARP1, active compounds read low): 1.01 | normalized growth (locus YHR142W, strain chs7, active compounds read low): 0.928 | normalized growth (locus YHR200W, strain rpn10, active compounds read low): 0.991 | normalized growth (locus YIL066C, strain RNR3, active compounds read low): 1.04 | normalized growth (locus YIL073C, strain SPO22, active compounds read low): 1 | normalized growth (locus YIL125W, strain kgd1, active compounds read low): 0.99 | normalized growth (locus YIR030C, strain dcg1, active compounds read low): 0.985 | normalized growth (locus YJL092W, strain hpr5, active compounds read low): 0.983 | normalized growth (locus YJL095W, strain BCK1 (second series), active compounds read low): 0.947 | normalized growth (locus YJL095W, strain BCK1, active compounds read low): 0.999 | normalized growth (locus YJL115W, strain asf1, active compounds read low): 1.01 | normalized growth (locus YJL129C, strain trk1, active compounds read low): 0.869 (active) | normalized growth (locus YJL134W, strain LCB3, active compounds read low): 1.02 | normalized growth (locus YJL154C, strain vps35, active compounds read low): 0.994 | normalized growth (locus YJL164C, strain tpk1, active compounds read low): 0.952 | normalized growth (locus YJL166W, strain qcr8, active compounds read low): 0.932
